15 compounds from PubChem BioAssay can be followed below.

Test [1] concerns the target Nuclear receptor coactivator 3 (Homo sapiens) (UniProt Q9Y6Q9). As to the kind of experiment: NCOA3 GAL4-fusion reporter inhibition – cell-based, luminescence, quadruplicate, confirmation (AID 588792;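 active = mean inhibition over 43.08%, the solvent-only control mean plus 3 SD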;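 note: 0% = DMSO treated cells and 100% = gossypol at 36 µM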). Conditions: HEK293 GAL4-SRC3 luciferase reporter, at 3.6 µM, active compounds read high.
Test [2] relates to transactivating tegument protein VP16 (Human herpesvirus 1), Gal4-VP16 luciferase reporter. As to the kind of experiment: repression of VP16-driven luciferase reporter – cell-based, luminescence, high throughput, counter-screen for SRC3 inhibitor project (AID 588794; in the data active = inhibition above about 30%). Particulars: mammalian cells, at 3.6 µM, active compounds read high.
The target of test [3] is Nuclear receptor coactivator 1 (Homo sapiens) (UniProt Q15788). As to the kind of experiment: NCOA1 GAL4-fusion reporter inhibition – cell-based, luminescence, quadruplicate, confirmation (AID 588820;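 active = mean inhibition above 46.68%, the untreated control wells mean plus 3 SD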;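 note: 0% = DMSO wells and 100% = gossypol 36 µM treated wells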). Conditions: HEK293 GAL4-SRC1 luciferase reporter, at 3.6 µM, active compounds read high. Background: A reporter such as luciferase makes a cellular process visible.
Chain of Nuclear receptor coactivator 1 (Homo sapiens) (Q15788 whole entry, looked up, the tested form may be a part): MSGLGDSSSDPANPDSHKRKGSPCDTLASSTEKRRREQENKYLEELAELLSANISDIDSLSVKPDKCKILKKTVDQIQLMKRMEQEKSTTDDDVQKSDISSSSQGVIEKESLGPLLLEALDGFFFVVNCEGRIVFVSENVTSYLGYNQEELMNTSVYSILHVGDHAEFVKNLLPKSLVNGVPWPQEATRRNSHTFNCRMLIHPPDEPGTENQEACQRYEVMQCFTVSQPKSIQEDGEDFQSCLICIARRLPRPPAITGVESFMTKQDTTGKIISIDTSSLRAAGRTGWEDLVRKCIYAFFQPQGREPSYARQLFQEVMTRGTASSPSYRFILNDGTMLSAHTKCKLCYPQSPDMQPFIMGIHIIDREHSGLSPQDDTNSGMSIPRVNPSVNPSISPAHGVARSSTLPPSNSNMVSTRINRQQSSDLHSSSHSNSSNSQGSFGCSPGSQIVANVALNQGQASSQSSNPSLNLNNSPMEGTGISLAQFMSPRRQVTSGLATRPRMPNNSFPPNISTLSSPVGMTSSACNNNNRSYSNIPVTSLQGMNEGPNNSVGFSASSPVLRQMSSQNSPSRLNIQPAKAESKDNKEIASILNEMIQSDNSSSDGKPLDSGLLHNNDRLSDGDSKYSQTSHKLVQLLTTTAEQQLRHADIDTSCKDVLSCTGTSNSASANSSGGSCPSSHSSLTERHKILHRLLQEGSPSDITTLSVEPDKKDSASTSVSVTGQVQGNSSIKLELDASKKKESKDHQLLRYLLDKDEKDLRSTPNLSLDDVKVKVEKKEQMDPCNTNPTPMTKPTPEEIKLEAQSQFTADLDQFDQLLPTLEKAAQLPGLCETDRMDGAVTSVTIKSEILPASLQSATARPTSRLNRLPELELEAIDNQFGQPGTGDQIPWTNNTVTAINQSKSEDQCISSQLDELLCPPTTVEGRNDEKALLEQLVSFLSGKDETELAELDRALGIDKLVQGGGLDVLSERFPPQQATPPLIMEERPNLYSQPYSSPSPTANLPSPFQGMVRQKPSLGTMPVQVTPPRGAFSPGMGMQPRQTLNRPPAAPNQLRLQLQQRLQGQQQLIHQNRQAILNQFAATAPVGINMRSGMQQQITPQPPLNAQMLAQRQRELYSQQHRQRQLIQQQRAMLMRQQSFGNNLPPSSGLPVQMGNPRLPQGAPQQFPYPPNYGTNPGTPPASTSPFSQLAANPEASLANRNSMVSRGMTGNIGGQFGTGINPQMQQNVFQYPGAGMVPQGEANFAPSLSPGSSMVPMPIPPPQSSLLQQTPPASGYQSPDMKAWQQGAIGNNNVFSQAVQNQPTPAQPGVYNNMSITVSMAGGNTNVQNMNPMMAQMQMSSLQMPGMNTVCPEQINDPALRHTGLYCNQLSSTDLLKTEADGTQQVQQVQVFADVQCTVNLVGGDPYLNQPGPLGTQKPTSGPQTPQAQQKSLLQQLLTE
Test [4] in a line: repression of VP16-driven luciferase reporter – cell-based, luminescence, high throughput, counter-screen for SRC1 inhibitor project (AID 588824; in the data active = inhibition above about 25%). Conditions: cell-based VP16 transactivation luciferase luminescence; at 3.6 µM; active compounds read high.
The nature of test [5]: StAR promoter reporter inhibitors, counter-screen for LRH-1 inverse agonist project, cell-based, luminescence, high throughput (AID 651611). Particulars: StAR promoter luciferase reporter counterscreen, at 3.6 µM, active compounds read high. (In general: The purpose of a counterscreen is to sort out artefacts and off-target activity.)
Test [6] addresses Nuclear receptor subfamily 5 group A member 2 (Homo sapiens) (UniProt O00482). As to the kind of experiment: NR5A2 activity suppression in reporter cells – cell-based, luminescence, confirmation (AID 651613; in the data active = inhibition above about 42%;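 note: HEK293T cells co-transfected with LRH-1 and StAR promoter luciferase reporter; 0% = vehicle wells and 100% = parental cells lacking receptor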). Particulars: cell-based LRH-1 luciferase reporter, inverse agonism; at 3.6 µM; active compounds read high.
Test [7] addresses Steroidogenic factor 1 (Homo sapiens) (UniProt Q13285). As to the kind of experiment: inverse agonism at SF1 nuclear receptor – cell-based, luminescence, high throughput, counter-screen for LRH-1 inverse agonist project (AID 651614; in the data active = inhibition above about 44%;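 note: cells cotransfected with StAR promoter reporter and SF1 expression vector; 0% = vehicle on cells with receptor and 100% = vehicle on cells lacking receptor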). Particulars: cell-based SF1 luciferase reporter, at 3.6 µM, active compounds read high.
Test [8] can be described thus: compounds suppressing VP16-driven luciferase signal – cell-based, luminescence, high throughput, counter-screen for LRH-1 inverse agonist project (AID 651615; in the data active = inhibition above about 33%). Particulars: Gal4-VP16 luciferase reporter cells, at 3.6 µM, active compounds read high.
Test [9] concerns transactivating tegument protein VP16 (Human herpesvirus 1). Kind of test: compounds suppressing VP16-driven luciferase signal – cell-based, luminescence, single concentration, counter-screen for SRC2 inhibitor project (AID 652007; in the data active = inhibition above about 36%). Conditions: cell-based VP16 transactivation luciferase reporter, at 8.9 µM, active compounds read high.
Test [10] has as its target Nuclear receptor coactivator 2 (Homo sapiens) (UniProt Q15596). Kind of test: inhibition of GAL4-SRC2 driven luciferase expression – cell-based, luminescence, HEK293, triplicate, confirmation (AID 652008;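 active = mean inhibition above 46.5%, the solvent-only control mean plus 3 SD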;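 note: 0% = DMSO-treated cells and 100% = Gossypol at 36 µM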). Conditions: HEK293 GAL4-SRC2 luciferase reporter, at 8.9 µM, active compounds read high.

Values without a mark were called inactive. Activity calls are given as the source filed them. Cut-off read from the data, not from the text of the source, unless noted: active = inhibition above about 28%; inactive = the rest.

Chain of Nuclear receptor coactivator 2 (Homo sapiens) (Q15596 whole entry, looked up, the tested form may be a part): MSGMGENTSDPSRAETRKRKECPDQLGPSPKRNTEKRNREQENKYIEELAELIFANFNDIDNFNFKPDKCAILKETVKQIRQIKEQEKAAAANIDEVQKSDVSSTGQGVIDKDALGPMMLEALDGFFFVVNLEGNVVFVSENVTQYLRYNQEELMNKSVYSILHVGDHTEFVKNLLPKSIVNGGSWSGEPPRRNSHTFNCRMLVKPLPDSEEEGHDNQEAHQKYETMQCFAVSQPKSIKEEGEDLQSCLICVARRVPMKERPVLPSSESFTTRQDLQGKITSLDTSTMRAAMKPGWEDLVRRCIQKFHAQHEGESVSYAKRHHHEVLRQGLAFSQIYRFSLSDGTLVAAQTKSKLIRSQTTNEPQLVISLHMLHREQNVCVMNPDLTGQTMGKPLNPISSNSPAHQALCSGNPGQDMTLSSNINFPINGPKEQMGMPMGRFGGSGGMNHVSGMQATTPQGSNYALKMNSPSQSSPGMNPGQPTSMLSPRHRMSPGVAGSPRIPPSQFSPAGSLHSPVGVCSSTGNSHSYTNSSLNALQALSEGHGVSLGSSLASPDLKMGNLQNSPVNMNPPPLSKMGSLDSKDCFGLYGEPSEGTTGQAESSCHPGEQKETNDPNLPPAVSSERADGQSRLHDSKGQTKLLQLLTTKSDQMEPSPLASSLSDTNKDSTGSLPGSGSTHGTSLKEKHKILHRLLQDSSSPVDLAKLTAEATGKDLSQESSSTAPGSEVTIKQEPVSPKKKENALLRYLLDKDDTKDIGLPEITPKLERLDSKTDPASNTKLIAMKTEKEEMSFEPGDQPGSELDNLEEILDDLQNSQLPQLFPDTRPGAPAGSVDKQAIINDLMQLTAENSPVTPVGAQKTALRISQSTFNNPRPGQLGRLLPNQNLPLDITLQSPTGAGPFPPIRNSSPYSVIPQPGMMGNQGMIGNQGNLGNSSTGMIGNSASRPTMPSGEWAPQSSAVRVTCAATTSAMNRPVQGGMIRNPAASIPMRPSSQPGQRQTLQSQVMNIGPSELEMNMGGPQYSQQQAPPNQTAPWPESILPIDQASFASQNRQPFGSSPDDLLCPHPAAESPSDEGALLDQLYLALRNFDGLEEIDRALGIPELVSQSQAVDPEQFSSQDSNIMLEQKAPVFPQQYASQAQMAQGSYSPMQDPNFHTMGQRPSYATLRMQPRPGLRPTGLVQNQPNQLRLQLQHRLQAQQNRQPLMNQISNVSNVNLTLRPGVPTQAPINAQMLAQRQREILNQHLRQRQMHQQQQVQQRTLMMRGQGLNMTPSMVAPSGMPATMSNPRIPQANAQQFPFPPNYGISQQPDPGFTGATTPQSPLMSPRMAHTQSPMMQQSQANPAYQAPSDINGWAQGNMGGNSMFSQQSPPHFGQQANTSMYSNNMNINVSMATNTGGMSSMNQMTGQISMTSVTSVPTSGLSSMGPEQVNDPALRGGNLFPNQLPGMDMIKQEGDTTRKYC
Chain of Nuclear receptor coactivator 3 (Homo sapiens) (Q9Y6Q9 whole entry, looked up, the tested form may be a part): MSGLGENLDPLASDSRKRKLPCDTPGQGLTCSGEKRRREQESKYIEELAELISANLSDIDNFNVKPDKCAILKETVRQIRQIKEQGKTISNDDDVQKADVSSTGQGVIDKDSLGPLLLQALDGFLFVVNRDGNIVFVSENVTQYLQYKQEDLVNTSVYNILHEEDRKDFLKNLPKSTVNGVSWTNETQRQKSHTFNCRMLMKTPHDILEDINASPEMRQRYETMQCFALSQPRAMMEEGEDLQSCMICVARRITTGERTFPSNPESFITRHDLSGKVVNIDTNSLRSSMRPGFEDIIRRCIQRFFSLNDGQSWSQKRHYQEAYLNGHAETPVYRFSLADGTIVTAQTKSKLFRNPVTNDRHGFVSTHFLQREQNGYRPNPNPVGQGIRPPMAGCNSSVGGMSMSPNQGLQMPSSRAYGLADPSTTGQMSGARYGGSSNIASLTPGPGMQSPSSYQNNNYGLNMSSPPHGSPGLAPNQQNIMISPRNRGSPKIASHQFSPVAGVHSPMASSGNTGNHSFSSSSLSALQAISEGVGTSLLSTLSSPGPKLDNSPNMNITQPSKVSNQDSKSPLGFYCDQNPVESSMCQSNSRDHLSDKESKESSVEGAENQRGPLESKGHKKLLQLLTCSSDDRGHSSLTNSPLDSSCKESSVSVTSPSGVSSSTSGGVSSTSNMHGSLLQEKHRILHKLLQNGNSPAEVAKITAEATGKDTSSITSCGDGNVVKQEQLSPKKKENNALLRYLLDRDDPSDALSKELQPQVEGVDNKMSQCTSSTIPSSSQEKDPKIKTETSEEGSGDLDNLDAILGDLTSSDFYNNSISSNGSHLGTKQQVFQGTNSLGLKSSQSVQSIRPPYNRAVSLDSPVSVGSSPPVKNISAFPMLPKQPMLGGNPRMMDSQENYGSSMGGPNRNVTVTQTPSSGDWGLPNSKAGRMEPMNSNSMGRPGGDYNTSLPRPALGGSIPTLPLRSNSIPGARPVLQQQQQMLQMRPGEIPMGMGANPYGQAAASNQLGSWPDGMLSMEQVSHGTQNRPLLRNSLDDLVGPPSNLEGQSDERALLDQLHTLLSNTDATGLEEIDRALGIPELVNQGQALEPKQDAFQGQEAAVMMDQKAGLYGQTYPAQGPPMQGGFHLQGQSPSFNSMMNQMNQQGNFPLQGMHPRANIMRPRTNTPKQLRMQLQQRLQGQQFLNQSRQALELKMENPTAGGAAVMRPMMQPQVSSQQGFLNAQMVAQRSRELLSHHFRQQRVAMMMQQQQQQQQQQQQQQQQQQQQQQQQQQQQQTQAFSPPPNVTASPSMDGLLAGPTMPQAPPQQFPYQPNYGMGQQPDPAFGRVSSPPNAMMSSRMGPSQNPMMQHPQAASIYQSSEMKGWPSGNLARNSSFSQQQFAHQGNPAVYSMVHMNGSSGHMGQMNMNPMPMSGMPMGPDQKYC
Chain of Nuclear receptor subfamily 5 group A member 2 (Homo sapiens) (O00482 whole entry, looked up): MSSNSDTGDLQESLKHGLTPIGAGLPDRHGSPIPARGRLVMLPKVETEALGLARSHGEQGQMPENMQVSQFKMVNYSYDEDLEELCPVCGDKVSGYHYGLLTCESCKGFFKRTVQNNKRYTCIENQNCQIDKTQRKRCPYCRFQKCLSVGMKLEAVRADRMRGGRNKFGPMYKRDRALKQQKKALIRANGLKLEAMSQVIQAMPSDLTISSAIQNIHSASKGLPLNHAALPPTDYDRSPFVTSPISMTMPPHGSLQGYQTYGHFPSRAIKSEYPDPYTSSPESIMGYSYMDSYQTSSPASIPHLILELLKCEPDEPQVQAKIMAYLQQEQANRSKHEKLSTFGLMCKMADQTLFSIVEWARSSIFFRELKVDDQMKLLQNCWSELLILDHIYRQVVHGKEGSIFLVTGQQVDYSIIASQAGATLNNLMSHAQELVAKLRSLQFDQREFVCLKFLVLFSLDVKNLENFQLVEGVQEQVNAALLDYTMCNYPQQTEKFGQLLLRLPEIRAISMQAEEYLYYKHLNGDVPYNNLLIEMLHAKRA

Usually inhibition stands for the change of the read-out against control, counted positive when it falls. In the case of `O=C(N/N=C/c1ccc(O)cc1O)c1ccc(CN2C(=O)c3cccc4cccc2c34)cc1`, the inhibition in test [1] was 67.2% (active); in test [2], 77.8% (active); in test [3] it was 78.5% (active); in test [4], 76.2% (active); in test [5], 84.8% (active); in test [6], 101% (active). Also, the inhibition was 89.2% (active) in [7], 82.6% (active) in test [8], -14.6% in [9] and 18.8% in [10].
With `CC(=O)Nc1ccc(SCC(=O)c2cc(C)n(-c3ccccc3F)c2C)cc1`, the inhibition in [1] is 41%; in test [2] it was 9.76%; in test [3], -10.3%; in test [4], -5.83%; in test [5], -29.9%; in test [6], -14.4%. The inhibition is -11.8% in test [7], -26% in [8], -6.67% in test [9] and 38% in test [10].
On to `C/C(CC(C)(C)C1CCCCC1)=N\NC(N)=S`, for which the inhibition in test [1] was 72.2% (active); in test [2], 60.3% (active); in [3], 48.5% (active); in test [4], 59% (active); in test [5], 45.6% (active); in [6] it was 80.8% (active). Also, the inhibition in test [7] is 82.8% (active); in test [8], 68.6% (active); in [9], 43.8% (active); in test [10], 38.4%.
With `Cc1cc(C(=O)COC(=O)c2ccccc2O)c(C)n1CC1CCCO1` (stereo not given), the inhibition in test [1] is 88.8% (active); in test [2] it was 85.1% (active); in test [3], 81.2% (active); in test [4], 76.8% (active); in [5], 73.5% (active); in test [6] it was 64.9% (active). The inhibition is 76.7% (active) in [7], 75.2% (active) in [8], 86.7% (active) in test [9] and 96.3% (active) in [10].
For the compound `COCC(=O)OC1CCn2c1nc1c2C(=O)C(C)=C(NC(C)=O)C1=O` (stereo not given), the inhibition in test [1] is 91.9% (active); in [2], 86.7% (active); in [3], 75.1% (active); in test [4], 85.7% (active); in test [5], 80.1% (active); in [6] it was 99.7% (active). The inhibition in test [7] was 86.6% (active); in test [8] it was 90.8% (active); in [9], 57.3% (active); in test [10], 73.5% (active).
For `Clc1ccc(-n2ncc3c(NCCN4CCOCC4)ncnc32)cc1`, the inhibition was 37.8% in test [1]; -3.35% in test [2]; 3.19% in test [3]; -21.6% in test [4]; 28.4% (active) in [5]; -30.3% in [6]. Besides, the inhibition in test [7] is 33.4%; in test [8], -23.4%; in test [9], 36.7% (active); in test [10] it was 58.9% (active).
Consider `COC(=O)c1ccc2nc(Nc3nc4c(F)cc(F)cc4s3)sc2c1`, for which the inhibition was 23.9% in [1]; 40.6% (active) in test [2]; -34.6% in test [3]; 36.7% (active) in test [4]; 28.2% (active) in [5]; -92.1% in test [6]. For the same compound, the inhibition was 25.5% in test [7], -29.2% in test [8], -2.64% in [9] and 61.1% (active) in [10].
As to `CC1CC(C)C(=NNC(N)=O)C(C(O)CC2CCC(=O)NC2=O)C1` (stereo not given), the inhibition was 9.15% in test [1]; 11.3% in test [2]; 33.6% in test [3]; 7.8% in [4]; 63.1% (active) in test [5]; 76.7% (active) in test [6]. In addition, the inhibition is 75.8% (active) in [7], 30% in test [8], 8% in [9] and -0.31% in [10].
Take `N#Cc1c(NC(=O)CSc2ncn[nH]2)sc2c1CCCCC2`: the inhibition in test [1] is 51.8% (active); in [2], 65.9% (active); in [3] it was 28.3%; in test [4], 59% (active); in test [5] it was 29.9% (active); in test [6] it was 62.8% (active). Besides, the inhibition was 50.1% (active) in [7], 60.7% (active) in [8], 87.6% (active) in test [9] and 88% (active) in test [10].
Take `COc1ccccc1-c1nnc(Sc2nc([N+](=O)[O-])nn2C)o1`: the inhibition was 58.5% (active) in test [1]; 32.7% (active) in test [2]; 18.7% in test [3]; 36.4% (active) in test [4]; 59.9% (active) in [5]; 62% (active) in test [6]. The inhibition in test [7] is 38.3%; in [8] it was 64.1% (active); in [9] it was 46.1% (active); in test [10], 65.3% (active).
`Cc1cc(C)c(C#N)c(SCc2nnc(-c3ccccc3)o2)n1`: the inhibition was 66.3% (active) in test [1]; 59.8% (active) in test [2]; 38.8% in test [3]; 32.9% (active) in [4]; 33.1% (active) in test [5]; -23.7% in test [6]. Besides, the inhibition in [7] was 27.9%; in [8] it was 15.5%; in [9], 46.2% (active); in [10] it was 82.9% (active).
Consider `CCN1/C(=C/c2sc(-c3ccccc3C)c[n+]2C)Sc2ccccc21`, for which the inhibition in [1] is 76.8% (active); in test [2], 86% (active); in [3], 61.9% (active); in [4], 82.8% (active); in [5], 74.7% (active); in test [6], 105% (active). The inhibition was 94.7% (active) in test [7], 89.2% (active) in test [8], 44.1% (active) in [9] and 34.1% in test [10].
Consider `O=C(CCCN1C(=O)/C(=C/c2ccccc2Cl)SC1=S)NNC(=O)c1ccccc1Cl`, for which the inhibition in test [1] was 58% (active); in test [2], 31.3% (active); in [3], 40%; in [4] it was 40.9% (active); in test [5] it was 54.6% (active); in test [6], 55.1% (active). In addition, the inhibition in [7] is 46.8% (active); in test [8], 45% (active); in test [9] it was 80.7% (active); in [10], 87.5% (active).
For `CCCc1ccc(-c2ccc(/C=C/C(=O)O)cc2)nc1`, the inhibition in [1] is 76% (active); in test [2] it was 71.9% (active); in [3], 70.6% (active); in [4], 67.7% (active); in test [5], 77.9% (active); in test [6], 85.6% (active). For the same compound, the inhibition in [7] was 76.9% (active); in test [8], 68.6% (active); in test [9] it was 85.7% (active); in test [10], 94.6% (active).
Regarding `C=C1C(=O)[C@]23C[C@H]1CCC2[C@@]1(C)C(C[C@@H]3O)[C@](C)(C(=O)OC)CC[C@@H]1O` (stereo not given in full), the inhibition in test [1] was 40%; in [2], 24.9%; in [3], -14.1%; in test [4] it was 37.1% (active); in test [5], 43.8% (active); in [6] it was 41.3% (active). Besides, the inhibition is 42.4% in test [7], 49.4% (active) in [8], 34.8% in [9] and 49.3% (active) in [10].
